The list is a sample of the results.
aSyn 5UTR act: Activators working through SNCA 5'UTR binding (MLPCN); actives 7.1% (n = 300,000); alpha-synuclein 5'UTR reporter, activators screen; activity score, % (tested at 7.5 µM), hits read low; in the data active means activity score below about -60%
The depositor's hits bear a star.

SMILES | aSyn 5UTR act
CCOC(=O)Nc1ccc2c(C)cc(=O)oc2c1 | -178*
Cc1cc(Cl)ccc1NC(=O)c1ccc2c(c1)OCO2 | -231*
Cc1ccc(C(C)C)c(OCc2ccc(C(=O)N/N=C/c3ccc(O)cc3O)cc2)c1 | 96
CCOc1ccc(-c2cc(CCCC(=O)NCCCOC)no2)cc1 | 87
Fc1ccc(N2Cc3ccsc3C=N2)cc1 | -64*
O=[N+]([O-])c1ccc(O)c(/C=N/Nc2ccc(Cl)nn2)c1 | 100
Cc1ccc(-c2nc3ccccc3[nH]2)cc1NC(=S)NC(=O)c1ccccc1Br | -67*
CC(C)(C)c1ccc(C(=O)Nc2ccc([N+](=O)[O-])cn2)cc1 | -72*
COc1ccccc1NC(=O)Nc1ccc2c(c1)CCC2 | -126*
Cc1ccc(-c2cc(-c3ccccc3[N+](=O)[O-])[nH]n2)c(O)c1 | -343*
CN(C)c1ncc(C2=C(Cl)C(=O)C(N3CCCC3)=C(Cl)C2=O)s1 | -70*
COc1cccc(NC(=O)Nc2ccc3nsnc3c2)c1 | -183*
O=C(Nc1ccc2oc(-c3ccccc3)nc2c1)c1ccco1 | -156*
O=C(N/N=C/c1ccc(Cl)cc1)c1sccc1OCc1ccc(F)cc1 | 73
O=C(Cc1nc2ccccc2[nH]c1=O)c1ccccc1 | -172*
CC(=O)c1ccc(OCc2cc(C(=O)N3CCN(c4ccccc4)CC3C)no2)cc1 (centres undefined) | -163*
Cc1ccc(-c2nn(-c3ccccc3)cc2/C=N/n2c(-c3ccncc3)n[nH]c2=S)cc1 | -86*
Oc1ccc(-c2nc3ccccc3s2)c(O)c1 | -145*
Cc1ccc2c(c1)sc1nc(=O)n(-c3cccc(Cl)c3)c(=O)n12 | -209*
COc1cc(/C=C2\SC(=S)N(CCC(=O)N3CCCCC3)C2=O)cc(OC)c1OC | -95*
CC(=O)Nc1cccc(OCC(=O)Nc2ccc(F)cc2)c1 | -78*
CCC1(C)Cc2c(sc(NC(=S)NC(=O)c3ccccc3)c2C#N)CO1 (centres undefined) | -146*
Cc1c(C=O)c2cc(OCc3ccccc3)ccc2n1C | -76*
CCCCC1CCC(c2nc(-c3cccnc3)no2)CC1 (centres undefined) | -92*
O=C(Nc1ccc2c(c1)OCO2)c1cnn2cccnc12 | -141*
SMILES | aSyn 5UTR act
CC1Sc2ccc(C(=O)OCc3ccccc3Cl)cc2NC1=O (centres undefined) | -147*
COc1cc(/C(C)=N/NC(=O)CSc2nncn2C)ccc1OCc1ccccc1Cl | -83*
COc1ccc(NC(=S)NC(=O)c2ccccc2)cn1 | -138*
CCC(=O)Nc1ccc(C(=O)OCc2ccccc2Cl)cc1 | -168*
Cc1ccc2cc(NC(=O)c3ccc(C(C)(C)C)cc3)ccc2n1 | -63*
O=C(Nc1ccccc1)c1ccc(COc2ccccc2)cc1 | -109*
c1ccc2nc3c(nc2c1)[nH]c1ccccc13 | -171*
COC(=O)c1ccccc1NC(=O)c1cccc(COc2ccccc2Cl)c1 | -505*
CC(=O)N(C)c1ccc(NC(=O)/C=C/c2ccccc2Cl)cc1 | -85*
CCc1ccc(NC(=O)Cc2ccc(OC)cc2)cc1 | -67*
COc1cccc(NC(=O)Nc2ccc(C)c(Cl)c2)c1 | -157*
Cc1cc(NC(=O)c2cc(C3CC3)on2)no1 | -96*
CCOc1ccc(N2Nc3n[nH]c(N)c3N2)cc1 | -65*
COc1cc(/C=N/NC(=O)Nc2ccccc2)ccc1OC(C)=O | -188*
N#CCCN1CCN(C(=S)c2ccc(-c3ccc(Cl)cc3)o2)CC1 | -88*
COc1ccc2nc(NCc3ccccc3)[nH]c2c1 | -80*
Cc1cccc(N/C=C/c2onc(C)c2[N+](=O)[O-])c1 | -156*
Nc1nc(-c2ccc(-c3ccccc3)cc2)cs1 | -186*
O=C(N/N=C/C(Br)=C\c1ccccc1)c1cccs1 | -318*
O=C1CC(/C=C/c2ccncc2)=Nc2ccccc2N1 | -65*
CC(C)CC(=O)NC(=S)NNC(=O)c1ccc(NC(=O)C2CCCCC2)cc1 | 75
Cc1nc2c(ccc3nc(NC(=O)C4CC4)sc32)s1 | -121*
O=C(Nc1ccc(O)c(-c2nc3ccccc3s2)c1)C1=COCCO1 | -78*
Cc1ccc(C2CCN(C(=S)NC(C)(C)C)C2)cc1 (centres undefined) | -93*
CC1CCCN(C(C(=O)NC2CCCCC2)c2cc3c(cc2[N+](=O)[O-])OCO3)C1 (centres undefined) | -81*
SMILES | aSyn 5UTR act
O=C(Cn1ncc(Cl)c(Cl)c1=O)N1CCc2ccccc21 | 135
O=C(N/N=C/c1cccc2ccccc12)c1cccs1 | -164*
COc1ccc2sc(NC(C)=O)nc2c1 | -119*
COc1cccc(/C=N/NC(=S)Nc2cccc(C(=O)O)c2)c1O | 55
N/C(=N\OC(=O)c1ccc(F)cc1)c1ccccc1 | -298*
CC1CCC/C=C/C(=O)c2c(O)cc(O)cc2CC(=O)O1 (centres undefined) | -153*
CCOc1ccc2oc(C(=O)NCC3CCCO3)c(C)c2c1 (centres undefined) | -100*
CC(C)c1ccc2c(c1)C(N1CCNCC1)Cc1ccc(F)cc1S2 (centres undefined) | 75
Cc1ccc(OCCOc2ccc(Cl)cc2Cl)c([N+](=O)[O-])n1 | -88*
Cc1ccnc(Nc2nc(-c3ccccc3)cs2)c1 | -155*
O=C1S/C(=C\c2cccs2)C(=O)N1c1ccc(O)cc1 | -133*
Clc1ccc(N2CCN(/N=C/c3cccnc3)CC2)cc1 | -67*
CCc1ccc(S(=O)(=O)Nc2ccc(-c3nc4cccnc4s3)cc2)s1 | -98*
CCCC(=O)Nc1nnc(/C=C/c2ccc(OC)cc2)s1 | -107*
CCCCOc1ccc(N2C(=O)CC(N(O)c3ccccc3)C2=O)cc1 (centres undefined) | -85*
Cc1ccc(O)c(/C=N/NC(=O)Cc2ccc(Cl)cc2)c1 | 61
O=C(Nc1ccc(NC(=O)C23CC4CC(CC(C4)C2)C3)cn1)c1ccco1 | -144*
COc1ccc(NC(=O)CSc2ccccc2)c(OC)c1 | -100*
CCN1/C(=C/c2ccc3cc(C)ccc3[n+]2CC)Sc2ccc3sccc3c21 | 131
Cc1ccc(C(=O)/C=C/c2ccc3c(c2)OCCO3)c(O)c1 | -181*
N/C(=N\OC(=O)c1ccc(Cl)c(Cl)c1)c1cccnc1 | -138*
COc1cc(C(=O)Nc2ccc3c(c2)OCCO3)ccc1OC(F)F | -153*
CN1CCN(CCOc2ccc(-c3ccccc3)cc2)CC1 | -110*
O=C(/C=C/N1CCOCC1)c1ccc(-c2ccccc2)cc1 | -123*
O=C(Nc1ccc(Br)cc1)C1Cc2ccccc2O/C1=N\O (centres undefined) | -158*
SMILES | aSyn 5UTR act
CCc1ccc2[nH]c(=O)c(CN(CCN(CC)CC)C(=O)Nc3ccccc3OC)cc2c1 | -62*
O=C(Nc1ccc(N2CCCCC2)cc1)c1ccc([N+](=O)[O-])o1 | -214*
C/C(N)=C(/C#N)C(=O)CSc1nnc(Nc2cccc(C)c2C)s1 | -117*
Cc1ccc(N=Nc2cc(C)ccc2O)c(C)c1 | -215*
COCCn1c(C)cc(C(=O)COC(=O)c2n[nH]c3ccccc23)c1C | 81
Cc1c(OCC(F)(F)F)ccnc1CS(=O)c1nc2ccccc2[nH]1 (centres undefined) | -99*
COc1ccc(C(=O)/C=C/C(=O)N(CC(=O)NC2CCCCC2)Cc2cccs2)c(O)c1 | 71
Cc1ccccc1Nc1nnc(SCC(=O)Nc2ccccc2[N+](=O)[O-])s1 | -81*
CCOC(=O)/C(C#N)=C/c1cc(C)n(-c2ccc(C)cc2)c1C | -130*

Screens (PubChem BioAssay)
